Compound activity: PubChem, National Center for Advancing Translational Sciences (NCATS)
Rows were chosen to be rich in hits. Some 12% of all compounds tested hit in one or more screens of this group.
RORgamma inh: qHTS for inhibitors of ROR gamma transcriptional activity; Nuclear receptor ROR-gamma (Mus musculus), P51450; Drosophila S2 Gal4-RORgamma UAS-luciferase reporter, 20 h; Potency, µM (titrated, usually from 53.6 µM), for the others: at the top dose activity change, negative = inhibition, actives largely listed as inhibitors; 310,000 tested, 5.4% active; AID 2551, 2010; also: nearly all actives have a fitted effect of over 60% in size
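Compounds are pin-transferred onto Drosophila Schneider cells expressing a copper-inducible Gal4–ROR gamma transactivation domain fusion. After 1 hr, copper sulfate is added to 700 uM final; luciferase is read 20 hr later.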
PLK1 PBD block: qHTS for Inhibitors of PLK1-PDB (polo-like kinase 1 - polo-box domain): Primary Screen; Serine/threonine-protein kinase PLK1 (Homo sapiens), P53350; Plk1 PBD binding of FITC phosphopeptide, fluorescence polarization; Potency, µM, inactives show max response, negative = inhibition, actives largely listed as inhibitors; 360,000 tested, 2.8% active; AID 720504, 2013; also: series mostly up to about 57 µM; nearly all actives have a fitted effect of over 65% in size
Sfp PPTase inh: qHTS Assay for Inhibitors of Bacillus subtilis Sfp phosphopantetheinyl transferase (PPTase); Potency, µM, inactives show largest response in the series, negative = inhibition, hits mostly inhibitors; 4'-phosphopantetheinyl transferase ffp (Bacillus subtilis), Q9F4F7; AID 1490, 2009; 310,000 tested, 3.5% active; Biochemical Sfp PPTase activity, qHTS;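 also: the enzyme is Sfp with the accession as filed and its product quenches rhodamine fluorescence; 0% = enzyme reaction without inhibitor and -100% = no enzyme wells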
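With Hepes-Na pH 7.6 buffer containing 10 mM MgCl2, Sfp (15 nM) modified BHQ-2-YbbR (12.5 uM) using rhodamine-CoA (5 uM). Two reads 30 minutes apart at 525/598 nm yielded each well's rate.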
Gal4-VP16 FLuc: VP16 counterscreen qHTS for inhibitors of ROR gamma transcriptional activity; Drosophila S2 Gal4-VP16 UAS-luciferase, luminescence, 20 h; Potency, µM (top dose mostly 53.6 µM), for the others: at the highest dose activity, negative = inhibition, usual class: inhibitors; 310,000 tested, 3.5% active;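 also: Gal4-VP16 expression switched on by copper sulfate through the metallothionein promoter; nearly all actives have a fitted effect of over 50% in size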
ALDH1A1 block: qHTS Assay for Inhibitors of Aldehyde Dehydrogenase 1 (ALDH1A1); Aldehyde dehydrogenase 1A1 (Homo sapiens), P00352; Purified ALDH1A1, NADH fluorescence, propionaldehyde substrate; Potency, µM (titrated, usually from 75.3 µM), for the others: at the highest dose activity, negative = inhibition, most hits filed as inhibitors; 220,000 tested, 7.3% active; active = well fitted inhibition curve with a large enough effect, not every such curve was filed as active; inconclusive = small, poorly fitted or top-dose-only effect, or another doubt; inactive = no such curve, though single readings can be large or run the other way;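 also: plate controls were no enzyme wells and a reference inhibitor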
Target sequence (P00352 whole entry, looked up): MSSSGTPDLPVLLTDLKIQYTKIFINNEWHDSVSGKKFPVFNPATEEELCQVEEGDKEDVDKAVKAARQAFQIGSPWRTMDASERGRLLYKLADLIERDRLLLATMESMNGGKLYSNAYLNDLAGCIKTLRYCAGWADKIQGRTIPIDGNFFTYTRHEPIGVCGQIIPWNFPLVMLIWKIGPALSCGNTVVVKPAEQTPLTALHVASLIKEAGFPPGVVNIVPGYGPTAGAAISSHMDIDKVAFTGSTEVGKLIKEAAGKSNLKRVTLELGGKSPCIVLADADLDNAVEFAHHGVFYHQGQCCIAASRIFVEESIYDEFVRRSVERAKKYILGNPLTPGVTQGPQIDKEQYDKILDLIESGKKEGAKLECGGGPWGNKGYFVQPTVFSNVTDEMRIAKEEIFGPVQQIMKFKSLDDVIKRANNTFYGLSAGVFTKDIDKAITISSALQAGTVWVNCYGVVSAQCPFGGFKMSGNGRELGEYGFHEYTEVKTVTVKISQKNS
* marks the source's active call; other numbers are inactive results; ? = inconclusive; . = no result given; [ ] = remark or other dose. Unless noted, calls follow the shape of the dose curve; as a rule, active = well fitted curve in the direction sought with a large enough effect; inconclusive = small, poorly fitted or top-dose-only effect, or another doubt; inactive = no such curve, though single readings can be large; an effect the other way counts as inactive or inconclusive. Unless noted, % is scaled to controls: 0 for no effect and ±100 for the full control effect; potency is read from the fitted curve at half-maximal effect.

SMILES | RORgamma inh | PLK1 PBD block | Sfp PPTase inh | Gal4-VP16 FLuc | ALDH1A1 block
O[C@@H](c1cc([C@@]23C[C@H]4CC[C@@H]2C[C@H](C4)C3)nc2c(Cl)cc(Cl)cc12)C1CCCCN1 (stereo partly specified) | . | . | . | . | 2%[13.5 µM]
CCc1nc2ccc(C(=O)N3CCN(C(=O)c4ccco4)CC3)cn2c1N(C)Cc1nccn1C | . | -6% | . | . | .
COc1ccc(C(=O)N2CCN(C(=O)c3cc(OC)c(OC)c(OC)c3)CC2)cc1 | 5% | -7% | 27% | -3% | 14µM*
CC(=O)NN1C(=O)c2ccccc2NC1c1cccc([N+](=O)[O-])c1 (stereo unspecified) | 15% | 3% | 2% | -1% | .
COc1ccc(-n2nnnc2C(c2ccccc2)N2CCN(C/C=C/c3ccccc3)CC2)cc1 (stereo unspecified) | . | -8% | . | . | .
O=C(O)c1cc(-c2cccs2)nn1-c1ccccc1 | 35% | -9% | 28% | 13% | -20%
Cc1cc(CN(C)C(=O)CC2C(=O)NCCN2Cc2c(F)cccc2Cl)n[nH]1 (stereo unspecified) | 2% | -3% | 50µM* | 7% | 16µM*
O=C(c1ccc2nc(-c3ccco3)c(-c3ccco3)nc2c1)N1CCN(c2ncccn2)CC1 | 15% | -13% | 14µM* | 2% | ?
Cc1ccc(NC(=S)N(Cc2ccccc2)C(C)C)cc1 | 10µM* | 1% | 0% | ? | 4%
CC(=O)Nc1cccc(-c2cn3ccc(C)cc3n2)c1 | ? | 1% | -12% | ? | ?
CCC(c1nnnn1CCc1ccccc1)N(Cc1ccco1)Cc1cc2cc(C)cc(C)c2[nH]c1=O (stereo unspecified) | -7% | -1% | ? | -1% | ?
O=C(c1ccc(Cl)c(S(=O)(=O)NCc2ccco2)c1)N1CCN(c2ccccc2F)CC1 | 4% | 27µM* | 6% | -4% | -2%
O=C1OC(c2ccccc2)(N(Nc2ccccc2)c2ccccc2)c2ccccc21 (stereo unspecified) | . | 6% | . | . | .
COCCCn1cc(CN(C)C2CN(Cc3cn(CCCOC)nn3)S(=O)(=O)C2)nn1 (stereo unspecified) | . | -13% | . | . | .
Cc1ccccc1NC(=O)CSc1nc2ccccc2c(=O)n1C | ? | -3% | -6% | 11µM* | .
O=C(CSc1ccc(-c2ccccn2)nn1)c1ccccc1 | ? | -7% | -43% | 5% | 3%
O=C(NCc1ccc(Cl)cc1)c1ccc2nc[nH]c2c1 | 10% | 30µM* | 3% | 0% | 7%
COc1cc(SC)ccc1C(=O)NCCOc1ccc(Cl)cc1 | ? | -7% | -6% | 0% | -11%
CCC(=O)OCC(=O)[C@@]1(OC(=O)CC)[C@H](C)C[C@@H]2[C@@H]3[C@H]([C@@H](O)C[C@@]21C)[C@]1(C)C=CC(=O)C=C1C[C@@H]3Cl | -20%[2.98 µM] | . | 17% | -7%[17 µM] | 0%[20.9 µM]
CNC(=O)CCCc1nc(-c2ccccc2Cl)no1 | -16% | 24µM* | 5% | 3% | 9%
C/C(=N\NC(=S)NCCc1ccccc1)c1ccc(C#N)cc1 | 4µM* | -3% | 8% | 8.9µM* | -1%
CCOC(=O)C1(CC2CCCCO2)CCN(Cc2cc(F)ccc2-n2cccn2)CC1 (stereo unspecified) | 15% | 0% | 6% | 15% | -9%
CCOC(=O)c1ccc(NC(=O)c2nc[nH]c2C(=O)N2CCC(C)CC2)cc1 | 10µM* | 4% | 3% | ? | .
O=C(OC[C@@H](O)CO)c1ccccc1Nc1ccnc2cc(Cl)ccc12 | -5%[2.98 µM] | . | 20% | -3%[17 µM] | 6%[20.9 µM]
Cc1cccc(OCCN2C(=O)C(=O)c3cccc(C)c32)c1 | 3% | -18% | 4% | -5% | 0.16µM*
SMILES | RORgamma inh | PLK1 PBD block | Sfp PPTase inh | Gal4-VP16 FLuc | ALDH1A1 block
CC1CCCCC1NC(=O)COC(=O)c1c2c(nc3ccccc13)/C(=C/c1ccco1)CC2 (stereo unspecified) | 1% | 11µM* | -53% | -7% | ?
COC(=O)c1c(NC(=O)C2CCC2)sc(C(=O)N(C)C)c1C | ? | 0% | 18% | 4%[0.365 µM] | -4%
CO[C@@H]1COC(=O)[C@@H](CCSC)NC(=O)C/C=C\[C@@H](C)COC(=O)CCC[C@H]1C | -15%[10 µM] | . | 0% | -6%[10 µM] | 4%[13.5 µM]
Cc1ccc(C(C)C)c(OCC(=O)Nc2ccccc2N2CCN(C)CC2)c1 | ? | 3% | ? | 13µM* | -7%
COc1ccc(-n2cnc3c(N)nc(N)nc32)cc1 | . | -1% | . | . | .
Cc1sc(/C=C2\C(=O)ON=C2c2ccccc2)cc1Br | 9% | . | 11% | 12% | 0%
Cc1nc(N2CCC(C)CC2)c2oc3ccccc3c2n1 | 13µM* | -3% | -24% | ? | ?
CC1CCCCN1CCCNC(=O)c1ccc(N2CCCC2=O)cc1 (stereo unspecified) | -12% | 1% | 13% | -1% | .
S=c1[nH]c(-c2ccc(Cl)cc2)cs1 | 7.1µM* | 9.5µM* | 11µM* | 0% | 3.2µM*
CN1OC[C@@H]2CN(C(=O)NC3CCCCC3)[C@H](c3ccc(N4CCCCC4)cc3)C[C@@H]21 | . | -8% | . | . | .
COc1ccc(C2=Nc3ccccc3N(C(=O)c3ccc4ncccc4c3)C2C(=O)NC2CCCC2)cc1 (stereo unspecified) | . | -4% | . | . | .
CCC(C)/C(C)=N/NC(=O)c1ccc(COc2ccc(Cl)c(C)c2)cc1 (stereo unspecified) | ? | 3% | 17% | ? | 13µM*
CCC[C@H]1CN(c2ccc(OC)cc2)C(=O)[C@@H]1CC(=O)NC | . | -5% | . | . | .
C/C(=N/NS(=O)(=O)c1cc(C)ccc1C)c1ccncc1 | 7% | 15µM* | -5% | 0% | .
COc1cccc(C(=O)NCCOc2cc(C)cc(C)c2)c1 | -14% | 1% | -11% | 4% | 16µM*
CC(/C=N/NC(=O)c1cc(C(C)C)[nH]n1)=C\c1ccccc1 | ? | 30µM* | 20% | 1% | 13%
N#Cc1c(NC(=O)CSc2nnc(-c3ccco3)n2-c2ccccc2)sc2c1CCC2 | -2% | 17µM* | -20% | -2% | -15%
O=C(NNS(=O)(=O)c1ccc(Br)cc1)c1sccc1-n1cccc1 | 12% | -6% | 3% | 2% | -16%
Cc1nn(CCCC(=O)Nc2sc3c(c2C#N)CCC3)c(C)c1[N+](=O)[O-] | ? | 30µM* | ? | -4% | 2.5µM*
CCOC(=O)C1=C(N)Oc2ccc(Br)cc2C1C(C#N)C(=O)OCC (stereo unspecified) | -3% | . | -15% | -11% | 16µM*
O=C(N[C@@H](Cc1ccccc1)C(=O)OCc1ccccc1)c1nc[nH]c1C(=O)NCc1ccccc1 | 10µM* | -8% | 14% | ? | -11%
COc1ccccc1CN1CCNC(=O)C1CC(=O)N(C)C1CCOCC1 (stereo unspecified) | . | -5% | . | . | .
Cc1cccc(-n2nc(C)c3c(C(=O)O)cc(-c4cccs4)nc32)c1 | 35% | ? | 3% | -3% | ?
